Our source for the Potency values is PubChem BioAssay AID1347120 (National Center for Advancing Translational Sciences (NCATS), 2019).

Out of some 390,000 compounds screened, about 930 (0.24%) were called active. Inconclusive results (about 5%) are left out. The call rests on the fitted dose curve; in most records, active means well fitted activation curve with a large enough effect; inconclusive means small, poorly fitted or top-dose-only effect; inactive means no such curve, though single readings can be large or run the other way. What follows is part of a selection rich in actives, with near analogues and random picks from the rest. Entries that show only a call come without a potency.
Potency means the concentration at half of the fitted maximal effect.

This test is described as follows: qHTS for Suppressors of FUS Proteinopathy: Primary screen using FUS-linked yeast assay. Further: nearly all actives have a fitted effect of over 55% in size. The conditions noted are these: S. cerevisiae FUS-expressing, OD600, 24 h; Potency: growth rescue; series mostly up to 76.6 µM. From the text:
Several widespread neurodegenerative diseases, including Alzheimer disease, Huntington disease, Frontotemporal Lobar Degeneration (FTLD) and Amyotrophic Lateral Sclerosis (ALS), share a common pathological feature, namely accumulation of specific protein aggregates in diseased tissue. These diseases which is associated with protein misfolding (proteinopathies) have become increasingly problematic as the population ages and life expectancies are extended. Most proteinopathies are currently incurable, a situation confounded by the fact that the basis of neurodegeneration is generally poorly understood. There exists urgent and significant need to find therapeutics that can inhibit the toxicity associated with protein aggregation. A novel approach to understand the underlying mechanisms of neurodegenerative diseases has recently emerged in which the disease conditions are modeled in the yeast (Saccharomyces cerevisiae), a tractable eukaryotic organism with conserved protein quality control mechanisms. Yeast offers quick and reliable genetic manipulations and can be easily tailored to high-throughput screening (HTS).
For this project, a yeast model of the FUS proteinopathies (a spectrum of neurodegenerative diseases that include ALS and a subtype of FTLD) was generated and employed. The cytoplasmic accumulation of the DNA/RNA-binding protein FUS (also known as TLS) is causative to both familial and sporadic forms of ALS and FTLD. This yeast model recapitulates neuronal pathology by showing severe cytotoxicity associated with cytoplasmic accumulation of FUS aggregates and a specific interaction between FUS and TDP-43, another ALS-associated protein. […] Specifically, the cellular accumulation of misfolded FUS that disrupts RNA homeostasis in both yeast and higher eukaryotes. This model was validated to be suitable for quantitative HTS (qHTS) use for finding genetic or chemical factors that restore growth. […] Identified compounds that inhibits FUS-yeast toxicity is flagged, re-acquired, and validated for further investigation and optimization.
NIH Chemical Genomics Center [NCGC]
NIH Molecular Libraries Probe Production Centers Network [MLPCN]
Assay Submitter (PI): Frank Shewmaker PhD, Uniformed Services University of the Health Sciences
Compound CP55940 was used as the positive control. Column 1 was treated with CP55940 titration from 92uM (final concentration, 1:2 dilution), while Column 2 was treated with top dose 92uM. Columns 3 and 4 were treated with DMSO only as negative control to assess background and noise signal.
Four hundred fifty microliter of cultured yeast (in 20mL rich medium) provided by Dr. Shewmaker lab was incubated at 30C at 99% humidity for 3hr. The culture was then spun down at 4000rpm for 5min and the cell pellet was resuspended in 2mL of Sdmin Media + ALU(330) + 2.5% Raffinose. One hundred microliter of the suspension was added to 900uL of water and OD of the solution was obtained. Twenty mL of responding medium (provided by Shewmaker lab) + 2.5% raffinose was added to ensure cell density of 0.1; the solution was incubated overnight. Working cell solution (FUS-yeast in Sdmi + Sdmi + 1X ALU + 2% galactose media) was prepared (final OD at 0.005) and 3uL was dispensed in a 1536-well Aurora high based clear bottom assay plates. Controls and library compounds (at various final concentrations from 40uM to 0.32uM) were added using a 1536-well pin array using the Kalypsys pin-tool. The plates were then incubated for 24hrs in a cell-culture incubator (30C; 99% humidity). Absorbance at 600nm was then read using the PerkinElmer ViewLux plate reader.
Regarding `CN(C)S(=O)(=O)c1cccc(NC(=O)COc2ccc3ccccc3c2)c1`, the Potency is 22.4 µM (active).
In the case of `COC(=O)CN1C(=O)CSc2ccc(S(=O)(=O)Nc3cc(C)ccc3C)cc21`, the Potency result is “inactive”.
As for `O=C(CSc1nc2nccnc2c(=O)n1CCc1c[nH]c2ccccc12)Nc1ccccc1F`, the Potency entry is “inactive”.
Regarding `Fc1ccc(Nc2nc(SCc3ccccc3Cl)nc3ccccc23)cc1`, the Potency result is “inactive”.
`CCN(c1ccc2c(c1)OCO2)S(=O)(=O)c1cc(Br)cc2c1N(C(=O)C1CC1)CC2`: the Potency was 17.8 µM (active).
As to `COc1ccc(C2=NS(=O)(=O)N(C)C(C(=O)NC(C)c3ccccc3)=C2)cc1` (stereo not drawn), the Potency result is “inactive”.
Turning to `Cc1cc(N2C(=O)C(=O)/C(=C(/O)c3ccc(Cl)cc3)C2c2cccc(Br)c2)no1` (stereo not drawn), the Potency entry is “inactive”.
As to `O=C(Nc1c(C(=O)N2CCN(c3ccc(F)cc3)CC2)oc2ccccc12)c1ccco1`, the Potency result is “inactive”.
Regarding `Cc1ccc(CNC(=O)CCc2c(C)nc3c(c(C)nn3-c3ccccc3)c2C)cc1`, the Potency entry is “inactive”.
Then `Cn1c(=O)c(=O)n(C)c2cc(NC(=O)c3ccccc3Br)ccc21`, with “inactive”.
Turning to `COc1ccc(Cc2nc3ccc(C(=O)NCc4ccccc4C)cc3o2)cc1`, the Potency result was “inactive”.
Take `COC(=O)Cc1csc(/N=C/c2c(O)n(-c3cccc(C(F)(F)F)c3)c(=O)c3ccccc23)n1`: the Potency entry is “inactive”.
Then `CC(C)NC(=O)Nc1cccc2c1O[C@@H](CN(C)S(=O)(=O)c1ccc(F)cc1)[C@@H](C)CN([C@H](C)CO)C2=O`, with “inactive”.
On to `COc1cccc(-n2c(=O)c3c(C)c(C(=O)N(C)C)sc3n(Cc3cccc(C)c3)c2=O)c1`, for which the Potency result is “inactive”.
On to `CCCCc1nn2c(=O)cc(COC(=O)c3ccc(NC(=O)c4ccccc4C)cc3)nc2s1`, for which the Potency entry is “inactive”.
As for `Cc1oc2ccc(O)c(CN3CCC(C)CC3)c2c1C(=O)Nc1ccccc1`, the Potency result was “inactive”.
In the case of `C#CCOCCOCCOCCNc1nc(N2CCN(C(=O)[C@H](CCC(=O)O)n3cc(C(N)CO)nn3)CC2)nc(N2CCN(C(=O)[C@H](Cc3ccc(O)cc3)n3cc(C(N)[C@H](C)CC)nn3)CC2)n1` (stereo partly drawn), the Potency result was “inactive”.
For the molecule `COc1ccc(-c2cn3c(n2)sc2cc(C(=O)Nc4ccc(F)cc4)ccc23)cc1`, the Potency result was “inactive”.
The result for `Cc1ccc2nc(N3CCN(c4cccc(Cl)c4)CC3)c3nnnn3c2c1` reads “inactive”; that for `Cc1cccc(CCNC(=O)c2ccc3c(c2)nc2n3CCC(C)C2)c1` (stereo not drawn), “inactive”; that for `O=C(CNC(=O)OCc1ccccc1)Oc1cc2oc(=O)cc(-c3ccccc3)c2cc1Cl`, 12.6 µM (active).
As to `Cc1ccc2[nH]c(=O)c(CN(CC3COCCO3)C(=O)Nc3ccccc3C)cc2c1` (stereo not drawn), the Potency entry is “inactive”.
`CC(=O)N1CCCc2cc(S(=O)(=O)N3CCC(C(=O)NCc4ccc(F)cc4)CC3)ccc21`: the Potency result was “inactive”.
The result for `CCN(CC)c1ccc(NC(=O)CN2C(=O)c3cccnc3Oc3ccc(Cl)cc32)c(C)c1` reads “inactive”; that for `COc1ccc(NC(=O)C2=CC(c3ccc(OC)c(OC)c3)=NS(=O)(=O)N2C)cc1`, 31.6 µM (active).
Regarding `Cc1c(Cl)cccc1NC(=O)C(=O)NCCc1csc2nc(-c3ccccc3F)nn12`, the Potency entry is “inactive”.
For the molecule `CCOC(=O)C1=C(C)Nc2sc(C(=O)c3ccc(Br)cc3)c(N)c2C1c1ccc(C(=O)OC)cc1` (stereo not drawn), the Potency was 31.6 µM (active).
On to `COC(=O)c1ccccc1NC(=O)C(Cc1ccccc1)N1Cc2ccccc2C1=O` (stereo not drawn), for which the Potency result is “inactive”.
Regarding `CCc1ccccc1NC(=O)N1CCN(C(=O)c2nsc3ccccc23)CC1`, the Potency entry is “inactive”.
With `Cc1ccc(-n2ncc(C(=O)N(C)Cc3ccccc3)c2-n2cccc2)cc1`, the Potency result is “inactive”.
In the case of `CCN(CC)C(=O)CSc1nc2cc3c(cc2c(=O)n1CCCC(=O)NCc1ccc2c(c1)OCO2)OCO3`, the Potency entry is “inactive”.
Turning to `Cc1cc(N2C(=O)C(=O)/C(=C(/O)c3ccccc3)C2c2cccc(Br)c2)no1` (stereo not drawn), the Potency result was “inactive”.
Take `Cc1ccc2[nH]c(=O)c(CN(CCCN(C)C)C(=O)Nc3cccc(Cl)c3)cc2c1`: the Potency result was “inactive”.
For `Cc1ccc(Cc2cnc(N)s2)o1`, the Potency was 11.2 µM (active).
Consider `Cc1ccc(-c2cn3c(n2)sc2cc(C(=O)NCCCc4ccccc4)ccc23)cc1`, for which the Potency result is “inactive”.
Then `Cc1ccc2nc(N3C(=O)C(O)=C(C(=O)c4ccco4)C3c3cccc(O)c3)sc2c1` (stereo not drawn), with 15.8 µM (active); and `CCO/C=C1\C(=O)N(c2ccc(OCC)cc2)C(=O)c2ccccc21`, with “inactive”; and `CC(=O)c1cccc(Nc2ccc3cc(S(=O)(=O)N4CCC(C)CC4)ccc3n2)c1`, with “inactive”.
Then `CCN(C(=O)CSc1nnc(C)n2c1cc1occc12)c1ccccc1`, with “inactive”.
`C#CCOCCOCCOCCNc1nc(N2CCOCC2)nc(N2CCN(C(=O)[C@H](Cc3ccc(O)cc3)n3cc(CCO)nn3)CC2)n1`: the Potency result is “inactive”.
For the molecule `CCN1CCN(CCCNC(=O)c2ccc3c(c2)sc2nc(-c4ccc(OC)cc4)cn23)CC1`, the Potency result is “inactive”.
For the molecule `C#CCOCCOCCOCCNc1nc(N2CCN(C(=O)C([C@@H](C)CC)n3cc(C(N)COC(=O)C(F)(F)F)nn3)CC2)nc(N2CCN(C(=O)[C@H](CCCCN)n3cc(C(N)CC(C)C)nn3)CC2)n1` (stereo partly drawn), the Potency entry was “inactive”.
Turning to `COc1ccc2c(c1)Cc1sc(NC(=O)c3ccccc3Br)nc1-2`, the Potency is 28.2 µM (active).
On to `CCNC(=O)Cn1nc(C)n2c(cc3c(OC)cccc32)c1=O`, for which the Potency entry is “inactive”.
Then `O=C(c1ccc(C(F)(F)F)cc1)N1CCC(c2nc(-c3ccc(S(=O)(=O)N4CCCC4)cc3)no2)CC1`, with “inactive”; and `Cc1cccc(Cn2c(SCc3ccc(C(=O)N4CCC(C)CC4)cc3)nc3ccncc32)c1`, with “inactive”.
With `CCOc1ccc(-c2cc3c(=O)n(CC(=O)NCc4ccc(OC)cc4)ccn3n2)cc1`, the Potency result was “inactive”.
Regarding `O=C(CSc1nccn1C1CCCC1)Nc1cc(C(F)(F)F)ccc1Cl`, the Potency entry is “inactive”.
Turning to `C#CCOCCOCCOCCNc1nc(N2CCN(C(=O)C([C@@H](C)O)n3cc([C@@H](N)CCCCN)nn3)CC2)nc(N2CCN(C(=O)[C@H](CCCCN)n3cc(CN)nn3)CC2)n1` (stereo partly drawn), the Potency result was “inactive”.
The result for `COc1cc(OC)c(NC(=O)c2cc(S(=O)(=O)N3CCCC3)cn2C)cc1Cl` reads “inactive”; that for `Cc1nnc(N2CCC(C(=O)Nc3ccc(F)cc3)CC2)c2nn(-c3ccc(Cl)cc3)c(C)c12`, “inactive”.
In the case of `CSc1ccccc1NC(=O)CCS(=O)(=O)c1nc(-c2cccs2)cc(C(F)(F)F)n1`, the Potency entry is “inactive”.
Turning to `CCN(CC)C(=O)CSc1nc2ccsc2c(=O)n1Cc1ccccc1Cl`, the Potency result was “inactive”.
Turning to `CC(C)Cn1c(CN(Cc2ccccc2)Cc2ccccc2)nc2c1c(=O)n(C)c(=O)n2C`, the Potency is 31.6 µM (active).
Turning to `CCN(CC(=O)Nc1cccc(S(N)(=O)=O)c1)Cc1nc2ccccc2c(=O)[nH]1`, the Potency result is “inactive”.
For the molecule `COP(=O)(O)CNC(=O)OCc1ccccc1`, the Potency result is “inactive”.
On to `CCCCOc1ccc(C(=O)N2CC(=O)Nc3ccc(Br)cc3C2c2ccc(F)cc2)cc1` (stereo not drawn), for which the Potency result was “inactive”.
Take `COc1ccc(CNC(=O)CC2Oc3ccc(C)cc3NC2=O)cc1` (stereo not drawn): the Potency result was “inactive”.
